About 2,000 (36%) of roughly 5,500 compounds were called active. Not shown: some 18% with an inconclusive outcome. No stated cut-off is given here; in the data, active means normalized growth mostly below about 0.91 (no sharp cut-off); inconclusive means no clear call, values can overlap the other calls; inactive means mostly above about 0.92. Some of the results follow.
Experiment: chemical genetic growth profiling, strain panel (AID 1159580);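 further: tested at 20 µM; growth read once vehicle control cultures reached saturation at 30 °C; 1 = growth at the plate median or of vehicle wells; lower values mean less growth of the strain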
Conditions: growth OD

Measured: normalized growth

Oc1c(Br)cc(Br)c2cccnc12
active: S. cerevisiae deletion strains, locus YJR075W, strain HOC1, active compounds read low 0.0682 | S. cerevisiae deletion strains, locus YKL009W, strain mrt4, active compounds read low 0.0898 | S. cerevisiae deletion strains, locus YKL068W, active compounds read low 0.0659 | S. cerevisiae deletion strains, locus YKL085W, strain MDH1 (second series), active compounds read low 0.0622 | S. cerevisiae deletion strains, locus YKL085W, strain MDH1, active compounds read low 0.0622 | S. cerevisiae deletion strains, locus YKL160W, strain elf1, active compounds read low 0.0686 | S. cerevisiae deletion strains, locus YKL190W, strain CNB1, active compounds read low 0.049 | S. cerevisiae deletion strains, locus YKR001C, strain vps1, active compounds read low 0.0714 | S. cerevisiae deletion strains, locus YKR026C, strain gcn3, active compounds read low 0.0599 | S. cerevisiae deletion strains, locus YKR091W, strain srl3, active compounds read low 0.0574 | S. cerevisiae deletion strains, locus YLL001W, strain dnm1, active compounds read low 0.0635 | S. cerevisiae deletion strains, locus YLL026W, active compounds read low 0.065 | S. cerevisiae deletion strains, locus YLL041C, strain sdh2, active compounds read low 0.0602 | S. cerevisiae deletion strains, locus YLR027C, strain aat2, active compounds read low 0.0544 | S. cerevisiae deletion strains, locus YLR039C, strain RIC1, active compounds read low 0.0808 | S. cerevisiae deletion strains, locus YLR058C, strain SHM2, active compounds read low 0.0497 | S. cerevisiae deletion strains, locus YLR102C, strain apc9, active compounds read low 0.0675 | S. cerevisiae deletion strains, locus YLR113W, strain HOG1, active compounds read low 0.164 | S. cerevisiae deletion strains, locus YLR221C, strain rsa3, active compounds read low 0.061 | S. cerevisiae deletion strains, locus YLR258W, strain gsy2, active compounds read low 0.0604 | S. cerevisiae deletion strains, locus YLR262C, strain YPT6 (second series), active compounds read low 0.0797 | S. cerevisiae deletion strains, locus YLR262C, strain YPT6, active compounds read low 0.106 | S. cerevisiae deletion strains, locus YLR268W, strain sec22, active compounds read low 0.0737 | S. cerevisiae deletion strains, locus YLR320W, strain mms22, active compounds read low 0.0804 | S. cerevisiae deletion strains, locus YLR330W, strain CHS5, active compounds read low 0.0542 | S. cerevisiae deletion strains, locus YLR342W, strain FKS1 (second series), active compounds read low 0.0742 | S. cerevisiae deletion strains, locus YLR342W, strain FKS1, active compounds read low 0.0656 | S. cerevisiae deletion strains, locus YLR357W, strain rsc2, active compounds read low 0.121 | S. cerevisiae deletion strains, locus YLR370C, strain arc18, active compounds read low 0.0663 | S. cerevisiae deletion strains, locus YLR371W, strain rom2, active compounds read low 0.0714 | S. cerevisiae deletion strains, locus YLR384C, strain iki3, active compounds read low 0.0612 | S. cerevisiae deletion strains, locus YLR418C, strain cdc73, active compounds read low 0.11 | S. cerevisiae deletion strains, locus YML016C, strain PPZ1, active compounds read low 0.0489 | S. cerevisiae deletion strains, locus YML032C, strain rad52, active compounds read low 0.0748 | S. cerevisiae deletion strains, locus YML120C, strain ndi1, active compounds read low 0.0584 | S. cerevisiae deletion strains, locus YML124C, strain tub3, active compounds read low 0.067 | S. cerevisiae deletion strains, locus YMR058W, strain fet3, active compounds read low 0.0605 | S. cerevisiae deletion strains, locus YMR078C, strain ctf18, active compounds read low 0.0799 | S. cerevisiae deletion strains, locus YMR125W, strain sto1, active compounds read low 0.0777 | S. cerevisiae deletion strains, locus YMR129W, active compounds read low 0.0576 | S. cerevisiae deletion strains, locus YMR205C, strain PFK2, active compounds read low 0.0851 | S. cerevisiae deletion strains, locus YMR223W, strain ubp8, active compounds read low 0.0723 | S. cerevisiae deletion strains, locus YMR231W, strain pep5, active compounds read low 0.0707 | S. cerevisiae deletion strains, locus YMR263W, strain SAP30, active compounds read low 0.0608 | S. cerevisiae deletion strains, locus YMR307W, strain GAS1, active compounds read low 0.111 | S. cerevisiae deletion strains, locus YNL067W, strain RPL9B, active compounds read low 0.0529 | S. cerevisiae deletion strains, locus YNL071W, strain lat1, active compounds read low 0.061 | S. cerevisiae deletion strains, locus YNL128W, strain TEP1, active compounds read low 0.0661 | S. cerevisiae deletion strains, locus YNL153C, strain GIM3, active compounds read low 0.0523 | S. cerevisiae deletion strains, locus YNL183C, strain NPR1, active compounds read low -0.0047 | S. cerevisiae deletion strains, locus YNL209W, strain ssb2, active compounds read low 0.0598 | S. cerevisiae deletion strains, locus YNL233W, strain BNI4, active compounds read low 0.0553 | S. cerevisiae deletion strains, locus YNL248C, strain rpa49, active compounds read low 0.0858 | S. cerevisiae deletion strains, locus YNL250W, strain rad50, active compounds read low 0.0799 | S. cerevisiae deletion strains, locus YNL271C, strain bni1, active compounds read low 0.075 | S. cerevisiae deletion strains, locus YNL298W, strain CLA4, active compounds read low 0.0729 | S. cerevisiae deletion strains, locus YNL307C, strain MCK1, active compounds read low 0.078 | S. cerevisiae deletion strains, locus YNL322C, strain KRE1 (second series), active compounds read low 0.0637 | S. cerevisiae deletion strains, locus YNL322C, strain KRE1, active compounds read low 0.0493 | S. cerevisiae deletion strains, locus YNR049C, strain mso1, active compounds read low 0.0578 | S. cerevisiae deletion strains, locus YNR052C, strain pop2, active compounds read low 0.0694 | S. cerevisiae deletion strains, locus YOL006C, strain TOP1, active compounds read low 0.108 | S. cerevisiae deletion strains, locus YOL012C, strain htz1 0.189 | S. cerevisiae deletion strains, locus YOL147C, strain pex11, active compounds read low 0.0679 | S. cerevisiae deletion strains, locus YOR001W, strain rrp6, active compounds read low 0.0757 | S. cerevisiae deletion strains, locus YOR061W, strain CKA2, active compounds read low 0.048 | S. cerevisiae deletion strains, locus YOR069W, strain VPS5, active compounds read low 0.0497 | S. cerevisiae deletion strains, locus YOR070C, strain gyp1, active compounds read low 0.59 | S. cerevisiae deletion strains, locus YOR080W, strain dia2, active compounds read low 0.0706 | S. cerevisiae deletion strains, locus YOR083W, strain WHI5, active compounds read low 0.0621 | S. cerevisiae deletion strains, locus YOR106W, strain vam3, active compounds read low 0.0686 | S. cerevisiae deletion strains, locus YOR136W, strain idh2, active compounds read low 0.0816 | S. cerevisiae deletion strains, locus YOR144C, strain elg1, active compounds read low 0.0654 | S. cerevisiae deletion strains, locus YOR184W, strain ser1, active compounds read low 0.0794 | S. cerevisiae deletion strains, locus YOR231W, strain MKK1, active compounds read low 0.109 | S. cerevisiae deletion strains, locus YOR265W, strain rbl2, active compounds read low 0.0573 | S. cerevisiae deletion strains, locus YOR270C, strain vph1, active compounds read low 0.102 | S. cerevisiae deletion strains, locus YOR290C, strain snf2, active compounds read low 0.0632 | S. cerevisiae deletion strains, locus YOR316C, strain cot1, active compounds read low 0.0675 | S. cerevisiae deletion strains, locus YPL051W, strain arl3, active compounds read low 0.0637 | S. cerevisiae deletion strains, locus YPL055C, strain LGE1, active compounds read low 0.0663 | S. cerevisiae deletion strains, locus YPL078C, strain atp4, active compounds read low 0.0651 | S. cerevisiae deletion strains, locus YPL106C, strain sse1, active compounds read low 0.115 | S. cerevisiae deletion strains, locus YPL240C, strain hsp82, active compounds read low 0.0569 | S. cerevisiae deletion strains, locus YPL241C, strain CIN2, active compounds read low 0.0508 | S. cerevisiae deletion strains, locus YPL256C, strain CLN2, active compounds read low 0.126 | S. cerevisiae deletion strains, locus YPR119W, strain clb2, active compounds read low 0.0704 | S. cerevisiae deletion strains, locus YPR141C, strain kar3, active compounds read low 0.0795 | S. cerevisiae deletion strains, locus YPR163C, strain tif3, active compounds read low 0.0768 | S. cerevisiae deletion strains, locus YPR167C, strain met16, active compounds read low 0.0675 | S. cerevisiae deletion strains, strain wtn01, active compounds read low 0.076 | S. cerevisiae strains, strain wild type, active compounds read low 0.0486

From PubChem BioAssay AID1159580 (chemical genetic matrix, 2015)
